Drawing on PubChem BioAssay, this text covers composite z-score and z-score for 14 molecules.

Molecules are shown by their SMILES. Active and inactive are the calls of the source. Unless noted, the rule behind the calls is not given here.

For experiment [1], the system named is Wnt5a (protein binding on small-molecule microarray). Kind of experiment: small molecules binding Wnt5a protein – biophysical, small-molecule microarray, 635/667 nm fluorescence, primary screen (AID 1142).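 Note: fluorescence read at 667 nm with signal to noise per printed feature.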 The following applies: 635 nm fluorescence, higher = more signal.
A short description of experiment [2]: ATP-based viability of Huh7 replicon cells – cell-based, CellTiter-Glo luminescence, basal, 48 h, cytotoxicity control for HCV replication inhibitor project, primary screen (AID 1143).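 Note: Huh7 hepatoma cells carrying a hepatitis C replication reporter with no stimulus; test concentration not given here.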 The note with it: higher = more signal, called active from +8 up or from −8 down.
The nature of experiment [3]: Pseudomonas biofilm growth suppression – PAO1 strain, BacTiter-Glo luminescence, LB-PBS, primary screen (AID 1144). The note with it: P. aeruginosa PAO1 biofilm, 12 h, higher = more signal.
A short description of experiment [4]: basal CRE-LacZ reporter activity in PC12 – cell-based, unstimulated, primary screen (AID 1145). The following applies: no forskolin, luminescence, 4.5 h, higher = more signal, called active from +8 up or from −8 down.
The nature of experiment [5]: forskolin-driven CRE-LacZ activity in PC12 – cell-based, CRE-LacZ reporter, forskolin-stimulated, primary screen (AID 1146).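 Note: PC12 cells with 6xCRE LacZ reporter stimulated by forskolin 10 µM; beta-galactosidase reporter signal reflecting CREB driven transcription.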 The note with it: luminescence, 4.5 h, higher = more signal, called active from +8 up or from −8 down.
Experiment [6] has as its target Streptavidin (Streptomyces avidinii) (UniProt P22629). Kind of experiment: compounds binding control protein streptavidin – biophysical, small-molecule microarray, 635/667 nm fluorescence, artefact control for SMM compound annotation, primary screen (AID 1147).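 Note: signal reflects streptavidin binding to arrayed compounds as a control protein.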 The note with it: higher = more signal.
Experiment [7] is described as follows: probe aInhba binding on compound microarray – biochemical, small-molecule microarray, 635/667 nm fluorescence, primary screen (AID 1148).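 Note: score merges 667nm spot fluorescence with signal-to-noise for antibody binding to printed compounds.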 The following applies: higher = more signal.
The target of experiment [8] is Torsin-1A (Homo sapiens) (UniProt O14656). Kind of experiment: TOR1A wild-type binding on microarray – cell lysate, small-molecule microarray, lysate, 635/667 nm, primary screen (AID 1149). The note with it: COS7 hTOR1A-WT lysate, 635 nm fluorescence, higher = more signal.
Experiment [9] has the same target. Kind of experiment: torsin A mutant lysate binding on microarrays – cell lysate, small-molecule microarray, COS7 lysate, 635/667 nm fluorescence, primary screen (AID 1150).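 Note: score pools 667 nm emission and signal to noise measuring lysate protein binding.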 The following applies: COS7 hTOR1A mutant lysate, 635 nm fluorescence, higher = more signal.
For experiment [10], the system named is Sonic hedgehog protein (Shh). Kind of experiment: Sonic hedgehog microarray binding compounds – biochemical, small-molecule microarray, 635/667 nm fluorescence, primary screen (AID 1151).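 Note: Shh protein binding to compounds spotted on small-molecule microarray slides; score combines spot fluorescence intensity with signal-to-noise across triplicate slides.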 The following applies: 635 nm fluorescence, higher = more signal.

Streptavidin (Streptomyces avidinii), sequence (P22629 whole entry, looked up): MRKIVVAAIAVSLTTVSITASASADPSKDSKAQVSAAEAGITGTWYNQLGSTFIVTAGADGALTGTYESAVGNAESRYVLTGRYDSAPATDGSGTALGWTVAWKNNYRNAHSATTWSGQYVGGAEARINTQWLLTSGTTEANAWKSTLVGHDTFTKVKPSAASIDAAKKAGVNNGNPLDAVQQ
Torsin-1A (Homo sapiens), sequence (O14656 whole entry, looked up): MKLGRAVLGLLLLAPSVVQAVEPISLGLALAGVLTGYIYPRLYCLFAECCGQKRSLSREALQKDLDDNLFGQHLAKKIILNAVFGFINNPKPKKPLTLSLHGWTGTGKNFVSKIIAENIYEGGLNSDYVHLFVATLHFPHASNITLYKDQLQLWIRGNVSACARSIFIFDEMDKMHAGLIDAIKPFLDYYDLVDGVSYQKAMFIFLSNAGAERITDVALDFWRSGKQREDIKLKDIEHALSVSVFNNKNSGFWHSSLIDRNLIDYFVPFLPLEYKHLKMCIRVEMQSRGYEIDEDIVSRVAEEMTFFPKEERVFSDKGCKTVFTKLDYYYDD

Regarding `COc1cc(C(O)C2C=CC3C(=O)N(c4ccccc4)C(=O)C3N2Nc2ccc(C#N)cc2)cc(OC)c1OC` (stereo not given), the composite z-score in experiment [1] is 0.537; in experiment [6], 1.66; in experiment [7], 0.201; in experiment [8], 0.249; in experiment [9], 0.204; in experiment [10], 0.117. Besides, the z-score was 0.616 (inactive) in experiment [2], -0.201 (inactive) in [3], 0.426 (inactive) in experiment [4] and 0.238 (inactive) in experiment [5].
As for `CCCCC=C[C@@H](NC(=O)c1ccco1)c1ccccc1`, the composite z-score in experiment [1] was found to be 0.143; in [6], 0.889; in experiment [7] it was 0.194; in experiment [8], 0.129; in [9] it was 0.225; in [10] it was 0.0154. The z-score in [2] was -1.08 (inactive); in [3], -0.668 (inactive); in experiment [4], 0.19 (inactive); in [5], -0.0695 (inactive).
As to `COC(=O)c1c(CC[C@@H](CO)NC(=O)N[C@@H](Cc2ccccc2)Cn2cc(C3(O)CCCCC3)nn2)oc(C(C)=O)c1C(=O)OC`, the composite z-score was 0.636 in [1]; 1.16 in [6]; -0.0178 in experiment [7]; 0.69 in [8]; 0.405 in experiment [9]; 1.7 in experiment [10]. Also, the z-score was -5.52 (inactive) in experiment [2], -1.73 (inactive) in [3], 0.512 (inactive) in [4] and -1.36 (inactive) in [5].
As for `O=C1OCC=C[C@H]2OC34C=CCN(c5ccc(Cl)cc5)C(=O)[C@H]3N(CCCCCCO)C(=O)[C@@H]4[C@@H]12` (stereo not given in full), the composite z-score in experiment [1] is -0.557; in experiment [6] it was -0.857; in experiment [7], -0.0494; in experiment [8], -1.39; in experiment [9] it was -1.21; in experiment [10], -0.38. Besides, the z-score in experiment [2] is -0.652 (inactive); in experiment [3], 1.36 (inactive); in experiment [4], 1.41 (inactive); in experiment [5], -0.0889 (inactive).
Take `COCCOC(=O)N1C(=O)[C@@]2(c3cc(C#CC4=CCCCC4)ccc31)[C@H](C(=O)NC[C@H](O)c1ccccc1)[C@H]1C(=O)O[C@H](c3ccccc3)[C@H](c3ccccc3)N1[C@@H]2c1ccc(O)cc1`: the composite z-score in experiment [1] is 0.236; in experiment [6], 1; in experiment [7], 0.221; in experiment [8] it was 0.838; in experiment [9] it was 0.652; in experiment [10] it was 1.34. The z-score in experiment [2] was -3.91 (inactive); in experiment [3] it was 1.19 (inactive); in [4], 0.208 (inactive); in [5], -1.04 (inactive).
As for `N[C@@H](Cc1ccccc1)Cn1cc(-c2ccccc2)nn1`, the composite z-score is -0.15 in experiment [1]; 0.861 in experiment [6]; -0.0963 in experiment [7]; -0.0409 in [8]; -0.0827 in experiment [9]; 0.0939 in [10]. In addition, the z-score in experiment [2] is -2.58 (inactive); in experiment [3], -0.244 (inactive); in [4], 0.0035 (inactive); in experiment [5], 0.292 (inactive).
As to `COC(=O)[C@@]1(Cc2ccccc2)[C@H]2c3cc(C(=O)N(C)C)n(Cc4c(-c5ccccc5)noc4C)c3C[C@H]2CN1C(=O)c1ccccc1`, the composite z-score was 0.235 in [1]; 1.47 in experiment [6]; 0.308 in experiment [7]; 0.301 in [8]; 0.584 in experiment [9]; -0.141 in experiment [10]. Also, the z-score is -2.2 (inactive) in experiment [2], -0.0247 (inactive) in [3], 0.201 (inactive) in [4] and -0.732 (inactive) in [5].
Turning to `COc1ccc(CCNC(=O)[C@@H]2c3ccccc3C(=O)N(Cc3ccc(OC(F)(F)F)cc3)[C@H]2c2ccc(CO)cc2)cc1`, the composite z-score in [1] was 0.446; in experiment [6] it was -0.0886; in experiment [7], -0.0465; in experiment [8] it was -0.271; in experiment [9] it was 0.366; in [10], -0.144. Also, the z-score in experiment [2] is -2.71 (inactive); in [3] it was -0.676 (inactive); in [4], -0.475 (inactive); in [5], -0.206 (inactive).
With `CCOC(=O)C[C@H]1[C@H](OC(=O)Cc2ccc3c(c2)OCO3)[C@@H](NC(=O)c2ccc(-c3ccccc3)cc2)c2cc(OCCCO)ccc2N1C(=O)c1ccccc1`, the composite z-score turned out to be 0.0105 in experiment [1]; 0.0534 in experiment [6]; 0.0906 in experiment [7]; 0.328 in experiment [8]; 0.132 in experiment [9]; 0.358 in [10]. For the same molecule, the z-score in experiment [2] is -0.299 (inactive); in experiment [3] it was -1.24 (inactive); in [4], 3.12 (inactive); in experiment [5], -1.27 (inactive).
`COc1ccc([Si](C)(C)[C@@H]2[C@@H](CC(=O)N3CCC[C@H]3CO)O[C@]3(C(=O)N(C)c4c(Br)cc(C)cc43)[C@H]2C)cc1`: the composite z-score in experiment [1] is 0.29; in experiment [6], 0.367; in experiment [7] it was -0.103; in [8], 0.178; in experiment [9] it was 0.67; in [10] it was 1.43. In addition, the z-score in [2] was -2.39 (inactive); in experiment [3] it was 0.74 (inactive); in experiment [4], 6.67 (inactive); in experiment [5], 0.157 (inactive).
For the molecule `O=c1oc(-c2ccccc2)nc2cc(Br)ccc12`, the composite z-score in experiment [1] was 0.147; in experiment [6], 0.0708; in experiment [7], -0.176; in [8] it was 0.641; in experiment [9], 0.508; in experiment [10], 0.44. Moreover, the z-score in [2] is -0.746 (inactive); in experiment [3], 0.786 (inactive); in [4], 0.416 (inactive); in [5] it was 0.827 (inactive).
For the molecule `CC(C)N1C(=O)c2ccccc2[C@@H](C(=O)NCCCN(C)C)[C@@H]1c1ccc(CO)cc1`, the composite z-score in [1] was -0.0882; in [6], -0.418; in experiment [7], 0.0633; in experiment [8], -0.0795; in experiment [9], -0.0729; in experiment [10], -0.589. Further, the z-score is -0.921 (inactive) in [2], -0.282 (inactive) in [3], -0.116 (inactive) in experiment [4] and -0.0135 (inactive) in experiment [5].
Turning to `COCCOC(=O)N1C(=O)[C@@]2(c3cc(C#CCC(C(=O)OC)C(=O)OC)ccc31)[C@H](c1ccc(O)cc1)N1[C@H](c3ccccc3)[C@H](c3ccccc3)OC(=O)[C@H]1[C@@H]2C(N)=O`, the composite z-score is 0.641 in experiment [1]; 1.04 in experiment [6]; 0.215 in experiment [7]; 1.61 in [8]; 1.35 in experiment [9]; 0.922 in [10]. The z-score in experiment [2] was -0.427 (inactive); in experiment [3], 0.075 (inactive); in [4] it was -0.329 (inactive); in [5], 0.305 (inactive).
For `C=CCOC(=O)[C@H]1[C@@H]2C(=O)O[C@@H](c3ccccc3)[C@@H](c3ccccc3)N2[C@@H](c2ccc(OCCOC(=O)[C@@H]3C[C@@H]4C(=O)NCC(=O)N4[C@@H]3c3ccc(O)cc3)cc2)[C@]12C(=O)Nc1ccccc12`, the composite z-score in experiment [1] is 0.773; in [6], -0.0156; in experiment [7], -0.0221; in [8] it was 0.342; in [9], 0.767; in experiment [10] it was 2.28. Besides, the z-score in experiment [2] is -0.987 (inactive); in [3], -0.759 (inactive); in experiment [4], 0.0205 (inactive); in experiment [5], -0.979 (inactive).
